From PubChem
GPR151 ag – activators of human GPR151; Q8TDV0; PathHunter beta-arrestin GPR151 cells, luminescence; activation, % at 11.2 µM; 650,000 compounds, 1% hits; AID 1508602; in the data active = activation above about 4.9%
MITF primary – inhibitors of human MITF; AID 1259374; O75030; inhibition, % at 2.6 µM; 650,000 compounds, 0.91% hits; AlphaScreen MITF homodimerization, bead proximity signal; in the data active = inhibition above about 50%
Target sequence (O75030 whole entry, looked up): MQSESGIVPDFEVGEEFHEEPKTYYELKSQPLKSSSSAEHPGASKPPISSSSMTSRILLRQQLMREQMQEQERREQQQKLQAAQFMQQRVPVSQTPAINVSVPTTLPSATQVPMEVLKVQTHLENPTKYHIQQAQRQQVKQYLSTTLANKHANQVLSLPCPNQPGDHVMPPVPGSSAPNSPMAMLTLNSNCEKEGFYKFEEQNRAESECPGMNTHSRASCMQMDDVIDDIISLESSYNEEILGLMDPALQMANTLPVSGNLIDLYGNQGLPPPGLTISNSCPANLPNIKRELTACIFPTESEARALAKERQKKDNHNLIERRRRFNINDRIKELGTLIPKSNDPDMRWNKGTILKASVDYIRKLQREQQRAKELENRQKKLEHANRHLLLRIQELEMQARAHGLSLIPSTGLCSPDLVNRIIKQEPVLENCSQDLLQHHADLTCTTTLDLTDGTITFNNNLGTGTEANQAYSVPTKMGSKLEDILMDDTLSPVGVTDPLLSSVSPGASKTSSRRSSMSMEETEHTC
TEAD-YAP inh – TEAD-YAP interaction inhibition; inhibition, % at 9.12 µM; HEK-TIYL cells, TEAD-Gal4/YAP UAS-luciferase luminescence; 640,000 compounds, 1.4% hits; in the data active = inhibition above about 32%
FBW7 act – human FBW7 E3 ligase activation, primary screen. Q969H0. AlphaScreen FBW7–phospho-cyclin E peptide binding, activator screen. normalized activity (activation), % at 26.1 µM. 650,000 compounds, 0.13% hits; in the data active = normalized activity above about 1.9%;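 also: purified mutant Fbw7 with reduced substrate affinity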
Numbers stand for hits; ! = not confirmed by another sample. Hits are enriched below; roughly 3.5% of the tested compounds scored in any of these assays.

Screening Cc1ccc(N2CC(=O)Nc3ccccc3S2(=O)=O)cc1C returned GPR151 ag inactive, MITF primary inactive, TEAD-YAP inh 52.1 and FBW7 act inactive.
Screening CCOc1ccccc1OCCCCN1CCOCC1 returned GPR151 ag inactive, MITF primary inactive, TEAD-YAP inh inactive and FBW7 act inactive.
`O=C1CCCC2=C1C(c1cccc([N+](=O)[O-])c1)Nc1ccc(C(=O)c3ccccc3)cc1N2` (stereo not given) gave GPR151 ag inactive, MITF primary inactive, TEAD-YAP inh 54 and FBW7 act inactive.
O=[N+]([O-])c1ccc2c(c1)C1C=CCC1C(c1ccc(S(=O)(=O)N3CCOCC3)cc1)N2 (stereo not given) was read as GPR151 ag inactive, MITF primary inactive, TEAD-YAP inh 42 and FBW7 act inactive.
Screening C=CCNCCOCCOc1ccccc1C(C)CC (stereo not given) returned GPR151 ag inactive, MITF primary inactive, TEAD-YAP inh inactive and FBW7 act inactive.
For Cc1cc2[nH]c(=O)c(=O)[nH]c2cc1S(=O)(=O)NCc1cccnc1 the results were GPR151 ag inactive, MITF primary inactive, TEAD-YAP inh inactive and FBW7 act inactive.
O=C(Nc1ccc(F)c([N+](=O)[O-])c1)c1ccc(-c2cccc(Cl)c2)o1 was read as GPR151 ag inactive, MITF primary inactive, TEAD-YAP inh inactive and FBW7 act inactive.
OCc1ccccc1-c1cnc2c(Nc3ccc4[nH]ccc4c3)nccn12 was read as GPR151 ag inactive, MITF primary inactive, TEAD-YAP inh 92.8 and FBW7 act inactive.
For CCOC(=O)N1CCc2c(sc(NC(=O)c3ccccc3Br)c2C#N)C1 the results were GPR151 ag inactive, MITF primary inactive, TEAD-YAP inh 53.3 and FBW7 act inactive.
Screening COc1cc(/C=N/NC(=O)CCN2CCN(C)CC2)cc(OC)c1O returned GPR151 ag inactive, MITF primary 51.4, TEAD-YAP inh inactive and FBW7 act inactive.
Screening COC(=O)C1=CN(Cc2ccc(F)cc2)C=C(C(=O)OC)C1c1ccccc1Cl returned GPR151 ag inactive, MITF primary inactive, TEAD-YAP inh inactive and FBW7 act inactive.
For CCc1c(C)nc2ncnn2c1NCCc1ccc(OC)cc1 the results were GPR151 ag inactive, MITF primary inactive, TEAD-YAP inh 66 and FBW7 act inactive.
N#CC1=C2SCC(O)(c3ccco3)N2C(=O)CC1c1ccc(F)cc1 (stereo not given) was read as GPR151 ag inactive, MITF primary inactive, TEAD-YAP inh 43 and FBW7 act inactive.
`COc1c2occc2cc2ccc(=O)oc12` gave GPR151 ag inactive, MITF primary inactive, TEAD-YAP inh inactive and FBW7 act 2.0!.
For O=C(Nc1ccccc1-c1nc2ccccc2[nH]1)C1CC1 the results were GPR151 ag inactive, MITF primary inactive, TEAD-YAP inh 38 and FBW7 act inactive.
COc1ccc(CNc2nc(C)c(-c3ccn(CCO)n3)s2)c(OC)c1OC was read as GPR151 ag inactive, MITF primary inactive, TEAD-YAP inh inactive and FBW7 act inactive.
For COc1cccc(-c2nc3cc(N)ccc3o2)c1 the results were GPR151 ag inactive, MITF primary inactive, TEAD-YAP inh 49 and FBW7 act inactive.
For C=CCOc1ccc(C(=O)N2CCc3c(nc(N4CC(C)OC(C)C4)[nH]c3=O)C2)cc1 (stereo not given) the results were GPR151 ag inactive, MITF primary inactive, TEAD-YAP inh inactive and FBW7 act 7.4.
Screening CC(C)(C)C(=O)Nc1ccc(C(=O)/C=C/c2ccco2)cc1 returned GPR151 ag inactive, MITF primary inactive, TEAD-YAP inh 37.4 and FBW7 act inactive.
COc1cccc(NC(=O)CSc2nc3ccsc3c(=O)n2Cc2ccc(C)cc2)c1 was read as GPR151 ag inactive, MITF primary inactive, TEAD-YAP inh inactive and FBW7 act inactive.
`Cn1c(SCC#N)nnc1-c1cccc([N+](=O)[O-])c1` gave GPR151 ag inactive, MITF primary inactive, TEAD-YAP inh 32.2 and FBW7 act inactive.
CCN(CC)c1ccc(Nc2nc(-c3c(C)nc4cc(C)ccn34)cs2)cc1 was read as GPR151 ag inactive, MITF primary inactive, TEAD-YAP inh inactive and FBW7 act inactive.
For Cn1c(C(=O)NCCc2ccc(S(N)(=O)=O)cc2)cc2c(=O)n3ccccc3nc21 the results were GPR151 ag inactive, MITF primary inactive, TEAD-YAP inh inactive and FBW7 act inactive.
O=C(O)c1cc(N2C(=O)C3CC=CCC3C2=O)ccc1N1CCOCC1 (stereo not given) was read as GPR151 ag inactive, MITF primary inactive, TEAD-YAP inh inactive and FBW7 act 2.0.
O=C(Nc1ccc2c3c(cccc13)CC2)c1cc(I)ccc1Cl was read as GPR151 ag inactive, MITF primary inactive, TEAD-YAP inh inactive and FBW7 act inactive.
`Cc1ccccc1C=Nc1ccccc1C(N)=O` gave GPR151 ag inactive, MITF primary inactive, TEAD-YAP inh 49.5 and FBW7 act inactive.
Screening CCOC(=O)C1CCN(S(=O)(=O)c2c[nH]c(C(=O)OC)c2)CC1 returned GPR151 ag inactive, MITF primary inactive, TEAD-YAP inh inactive and FBW7 act inactive.
`O=C1NC(=O)N(Cc2ccco2)C(=O)/C1=C\C=C\c1ccccc1` gave GPR151 ag inactive, MITF primary 54, TEAD-YAP inh inactive and FBW7 act inactive.
CCc1ccc(NC(=O)c2sc3ncn(CC(=O)Nc4cccc(C(F)(F)F)c4)c(=O)c3c2C)cc1 was read as GPR151 ag inactive, MITF primary inactive, TEAD-YAP inh inactive and FBW7 act inactive.
`COc1cc(Nc2nc(NCCN3CCOCC3)c3ncn(-c4ccsc4)c3n2)cc(OC)c1OC` gave GPR151 ag inactive, MITF primary inactive, TEAD-YAP inh 48.9 and FBW7 act inactive.
For Nc1nc2ncc(CNc3ccc(C(=O)NC(CCC(=O)O)C(=O)O)cc3)nc2c(=O)[nH]1 (stereo not given) the results were GPR151 ag inactive, MITF primary inactive, TEAD-YAP inh inactive and FBW7 act inactive.
Screening Cc1ccc(OC(=O)c2ccccc2Cl)c(-n2nc3ccccc3n2)c1 returned GPR151 ag inactive, MITF primary inactive, TEAD-YAP inh inactive and FBW7 act 7.6.
`CC(=O)Oc1ccccc1C(=O)Nc1cccc(C(F)(F)F)c1` gave GPR151 ag inactive, MITF primary inactive, TEAD-YAP inh 65 and FBW7 act inactive.
For O=C(c1ccc2c(=O)n(-c3ccccc3F)c(=S)[nH]c2c1)N1CCCCC1 the results were GPR151 ag inactive, MITF primary inactive, TEAD-YAP inh 32.7 and FBW7 act inactive.
`Cc1cccc(/C=N\NC(=O)c2ccc([N+](=O)[O-])cc2)c1O` gave GPR151 ag inactive, MITF primary inactive, TEAD-YAP inh 62 and FBW7 act inactive.
Screening COc1ccc(-c2nsc3c(N4CCN(C)CC4)ncnc23)cc1 returned GPR151 ag inactive, MITF primary inactive, TEAD-YAP inh 38 and FBW7 act inactive.
Screening COc1cccc(CC(CC(=O)Nc2cc(C)ccc2C)C(=O)O)c1 (stereo not given) returned GPR151 ag inactive, MITF primary inactive, TEAD-YAP inh inactive and FBW7 act inactive.
Cc1ccc(C(=O)Nc2ccc(O)c(C)c2)cc1 was read as GPR151 ag inactive, MITF primary inactive, TEAD-YAP inh 93.2 and FBW7 act inactive.
